{
  "source": "the supplement of paper PMC11417369",
  "note": "± gives the standard deviation of the averaged measurements. Whole data set: some 25,000 sequences, median “ln(normalized median fluorescence intensity)” near 8.6, cut for the highest 2% near 10. This excerpt belongs to a sample that is enriched for the highest values.",
  "data": [
    {"test_system": "PfAP2-EXP AP2 domain (GST-tagged)", "test": "gcPBM binding intensity (ln(normalized median fluorescence intensity)); higher = stronger DNA binding", "procedure,_shortened": "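Using an Agilent 4 × 180k array, primer-extended double-stranded 36-bp intergenic genomic probes and negative controls were exposed for 1 h to GST-fused P. falciparum DNA-binding domains expressed in E. coli. Binding was carried out in 1× PBS with 1% milk, 0.2 mg/ml BSA, 0.5% salmon testes DNA and 0.03% Triton X-100, and protein was detected with Alexa488 anti-GST antibody and a 488 nm scan. Binding intensity is the highest Masliner-normalised natural-log median intensity across replicate spots of either probe orientation.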", "values": [
      {"sequence": "AAACGATCTCGATGTTGTACACATTTATATAGAAAC [XGTACX_site4373]", "gcPBM binding intensity (ln)": "8.86 ± 0.4"},
      {"sequence": "TAGCTCGTTCGGAGCACACACATATAAATAAATATA [CACACA_site7002]", "gcPBM binding intensity (ln)": "8.38 ± 0.52"},
      {"sequence": "GTACACATATAGTAATAATTTTATTATATTTTTTTG [CACACA_negctrl_site843]", "gcPBM binding intensity (ln)": "8.46 ± 0.3"},
      {"sequence": "TATATAATACGAATTTGTACATATTAAATAAATTAT [XGTACX_site93]", "gcPBM binding intensity (ln)": "8.41 ± 0.37"},
      {"sequence": "AATAAATAAAGAAGTACACACATATATATATATATA [CACACA_site4314]", "gcPBM binding intensity (ln)": "10.1 ± 0.41"},
      {"sequence": "AATGAAAGGATGCTGTGTACATATATATATATATAT [XGTACX_site7901]", "gcPBM binding intensity (ln)": "10.2 ± 0.49"},
      {"sequence": "TTTATTAATTAAACCATACACACATAATTTTTTTAT [CACACA_site842]", "gcPBM binding intensity (ln)": "8.34 ± 0.47"},
      {"sequence": "GTTATATGTTATATATATATATATATATATATATAT [TGCATGCA_negctrl_site428]", "gcPBM binding intensity (ln)": "10.2 ± 0.65"},
      {"sequence": "TTTTAATTAAAACACACACACACATATATATATATA [CACACA_site2291]", "gcPBM binding intensity (ln)": "10.2 ± 0.23"},
      {"sequence": "ATAAATAAGATATATACACACATATCTATACATATT [CACACA_site6369]", "gcPBM binding intensity (ln)": "8.28 ± 0.49"},
      {"sequence": "GCATAACCTTTATATTGTACATATACCTTTATTGTT [XGTACX_site6046]", "gcPBM binding intensity (ln)": "9.16 ± 0.45"},
      {"sequence": "CATACATACATACATACACACATACAGATATATATA [CACACA_site4890]", "gcPBM binding intensity (ln)": "9.15 ± 0.32"},
      {"sequence": "AAATAAATAAATATACGTACATATATATAATATATA [XGTACX_site5124]", "gcPBM binding intensity (ln)": "8.52 ± 0.15"},
      {"sequence": "ATAAAAAAAAATATATGTACATATATAAATTGATAT [XGTACX_site7409]", "gcPBM binding intensity (ln)": "8.73 ± 0.42"},
      {"sequence": "AAAAAAAACGGACACACACACATACCCATACATACA [CACACA_site5574]", "gcPBM binding intensity (ln)": "8.78 ± 0.49"},
      {"sequence": "TATTACATTATATAAACATGCAAAACTATATATTAT [TGCATGCA_site601]", "gcPBM binding intensity (ln)": "8.63 ± 0.45"},
      {"sequence": "ATTATATATATAAAGTGTACAAAAAAAAAAAAAAAA [XGTACX_site3134]", "gcPBM binding intensity (ln)": "8.46 ± 0.33"},
      {"sequence": "TATATACATTTTTATGTGCACATTTTATTTTTAAAT", "gcPBM binding intensity (ln)": "9.15 ± 0.31"},
      {"sequence": "CTCAACATATACGTAACACACATATATATATATATA [CACACA_site3838]", "gcPBM binding intensity (ln)": "10.2 ± 0.41"},
      {"sequence": "ATAGAACTGAATAAATCTATAAATAAATATATATAT [GTGCAC_negctrl_site604]", "gcPBM binding intensity (ln)": "9.16 ± 0.23"},
      {"sequence": "GTTATATTTAAAATAGTGCAATAAAAATAATAATAT", "gcPBM binding intensity (ln)": "8.89 ± 0.2"},
      {"sequence": "TTTTGTTTAAAAAAAAAAAACAAAAAAAAGCAATTA [CACACA_negctrl_site314]", "gcPBM binding intensity (ln)": "8.32 ± 0.51"},
      {"sequence": "AATAAAAATAATATAGTGCATAATATAAGGAAAAAA", "gcPBM binding intensity (ln)": "9.07 ± 0.071"},
      {"sequence": "AAAATTAAATTATAAGCACACACATATATATATATA [CACACA_site9105]", "gcPBM binding intensity (ln)": "10.2 ± 0.52"},
      {"sequence": "AATACAAAAAAAGGTACACACATAATATATTTATTA [CACACA_site2628]", "gcPBM binding intensity (ln)": "8.7 ± 0.34"},
      {"sequence": "AAAATATATAAACGCACATATATTTATGTATATATA [CACACA_negctrl_site163]", "gcPBM binding intensity (ln)": "8.64 ± 0.49"},
      {"sequence": "TTTTTTTTTTTTGTCACACATATATTTGTATTTATA [CACACA_site5234]", "gcPBM binding intensity (ln)": "8.58 ± 0.38"},
      {"sequence": "TTATATTTTTACAAGAGTACATATATATATATATAT [XGTACX_site5383]", "gcPBM binding intensity (ln)": "10.2 ± 0.31"},
      {"sequence": "TATATATTAAAAATAGTGCAAAATAATATATATATA [GTGCAC_site9716]", "gcPBM binding intensity (ln)": "9.845 ± 0.049"},
      {"sequence": "AGTATACATATATATACACACACATATATATATATA [CACACA_site7883]", "gcPBM binding intensity (ln)": "9.98 ± 0.62"},
      {"sequence": "AAATAACAAATTTTTAAAATGTATATATATATATAT [TGCATGCA_negctrl_site219]", "gcPBM binding intensity (ln)": "10.2 ± 0.74"},
      {"sequence": "ATTAATTATGTATTTCAACAAAGAAGTGTTATATAT [GTGCAC_negctrl_site215]", "gcPBM binding intensity (ln)": "8.49 ± 0.35"},
      {"sequence": "ATAATATTAGTAAACACACTCAAATTATATATGATA [CACACA_site5721]", "gcPBM binding intensity (ln)": "8.28 ± 0.59"},
      {"sequence": "ACCATACATACATACACACACACACGCATATTTATA [CACACA_site7386]", "gcPBM binding intensity (ln)": "9.05 ± 0.6"},
      {"sequence": "TACAGATAAAAGTACACACACACACCGATATATATA [CACACA_site4675]", "gcPBM binding intensity (ln)": "8.86 ± 0.38"},
      {"sequence": "CATATTTGCACTTTCACACATAAATATATAACTATA [CACACA_site6016]", "gcPBM binding intensity (ln)": "8.91 ± 0.31"},
      {"sequence": "TTTTTGTTATTATGTGTGCACATATATATATATATA", "gcPBM binding intensity (ln)": "10.3 ± 0.4"},
      {"sequence": "ATATCTTAAATTATTTGTACATATATATATATATAT [XGTACX_site8034]", "gcPBM binding intensity (ln)": "10.3 ± 0.27"},
      {"sequence": "AGTATATATACACAAGGGGAATACATATACAAAATT [TGCATGCA_negctrl_site244]", "gcPBM binding intensity (ln)": "8.89 ± 0.39"},
      {"sequence": "TAAAAAATAAGATATACACACATATATTTATTTATA [CACACA_site7158]", "gcPBM binding intensity (ln)": "8.09 ± 0.52"},
      {"sequence": "AGATAAAAAAAGTACACACACACATATATATATATA [CACACA_site3072]", "gcPBM binding intensity (ln)": "10.2 ± 0.26"},
      {"sequence": "TATTTATTGTGATACTTATATTATTTTATGATTAAA [CACACA_negctrl_site901]", "gcPBM binding intensity (ln)": "8.27 ± 0.37"},
      {"sequence": "ACATCTCTTATATATTCACACACATATATATAATTA [CACACA_site8424]", "gcPBM binding intensity (ln)": "8.82 ± 0.35"},
      {"sequence": "AAGCATCCTACTGATTGTACATATATATATATATAT [XGTACX_site2150]", "gcPBM binding intensity (ln)": "10.2 ± 0.3"}
    ]}
  ]
}
